Many of the other results were omitted from the sample, so hits are more common in it than they were.
TbREL1 inh = TbREL1 RNA ligase inhibitors, primary screen, biochemical, FRET fluorescence | RNA-editing ligase 1, mitochondrial (Trypanosoma brucei brucei), P86926 | TbREL1 RNA ligation | inhibition, % at 9.66 µM | hit rate 0.49% among 89,000 | AID 1117264, 2014;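 active = inhibition above the mean inhibition across all screened compounds plus 3 SD, cut at about 11% in these data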
Target sequence (P86926 whole entry, looked up): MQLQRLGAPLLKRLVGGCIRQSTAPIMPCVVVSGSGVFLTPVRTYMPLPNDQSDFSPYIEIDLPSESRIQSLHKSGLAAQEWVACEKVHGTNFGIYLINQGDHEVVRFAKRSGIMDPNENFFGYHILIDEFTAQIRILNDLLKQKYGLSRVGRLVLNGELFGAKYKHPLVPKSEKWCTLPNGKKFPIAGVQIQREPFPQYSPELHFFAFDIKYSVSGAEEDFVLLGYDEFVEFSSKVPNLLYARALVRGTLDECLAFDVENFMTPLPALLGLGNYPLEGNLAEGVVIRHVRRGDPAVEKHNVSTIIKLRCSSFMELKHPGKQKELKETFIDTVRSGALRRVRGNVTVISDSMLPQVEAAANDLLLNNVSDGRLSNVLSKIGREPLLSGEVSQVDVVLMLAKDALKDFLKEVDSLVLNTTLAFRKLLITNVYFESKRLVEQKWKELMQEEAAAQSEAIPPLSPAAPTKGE
Large screens that a line does not name were inactive.

Cc1occc1C(=O)N/N=C/C(Br)=C/c1ccccc1	TbREL1 inh 11
CCCOc1ccc(C(F)(F)F)cc1NC(=O)CN1C(=O)C(=O)N(CC)C1=O	none
Nn1c(SCC(=O)Nc2cccc(C(F)(F)F)c2)nncc1=O	none
CC(C)CN(CC(C)C)C(=O)c1cn(C(C)c2ccccc2)nn1 (centres undefined)	none
CCOC(=O)C1CCN(C(=O)C(CCSC)NC(=O)COc2ccccc2)CC1 (centres undefined)	none
C[C@@H]1[C@H](O)[C@@H](C)/C=C/C=C/C=C/C=C/C=C/C=C/C=C/[C@H](OC2O[C@H](C)[C@@H](O)[C@H](N)[C@@H]2O)C[C@@H]2O[C@](O)(C[C@@H](O)C[C@@H](O)[C@H](O)CC[C@@H](O)C[C@@H](O)CC(=O)O[C@H]1C)C[C@H](O)[C@H]2C(=O)O (some centres undefined)	none
CCOC(=O)[C@]12CCCC3=C1N(CCC3)C(=O)[C@@H](CC(=O)NCCCOC)C2	none
Cc1ccc(-c2cc(C(=O)NN=Cc3sccc3C)[nH]n2)cc1C	none
COc1cccc(-c2cc3nc(C)c(C)c(N4CCN(Cc5ccco5)CC4)n3n2)c1	none
C#CCOCCOCCOCCNc1nc(N2CCOCC2)nc(N2CCN(C(=O)CCCCCCCCCCNC(=O)[C@@H](CCC(=O)O)n3cc(CCCCCN)nn3)CC2)n1	none
CCCC1CCC2(CC1)CCC2OC(=S)NCCc1ccc(Cl)cc1 (centres undefined)	none
C=CC(=O)Nc1ccc(N(C)c2ccnc(Nc3ccc(N4CCN(C)CC4)cc3)n2)cc1	TbREL1 inh 11.7
Cc1cccc(CN(C)CCc2ccccn2)c1	none
COc1ccc(C)cc1NC(=O)CSc1nnc(-c2n[nH]c3c2CCC3)n1N	none
O=C(NCC(c1ccccc1)c1ccccc1)[C@H](Cc1c[nH]c2ccccc12)NC1(C(=O)NC2CCCCC2)CCCCCC1	none
CC(C)(C)c1ccc(-c2nnc(SCC(=O)Nc3ccccc3-c3ccccc3)n2Cc2ccco2)cc1	none
CCCCCCCCCn1cc(C(C)=O)c(=O)[nH]c1=O	TbREL1 inh 19
CCC[C@H]1[C@@H](OC(=O)NCc2cccc(C(F)(F)F)c2)CC[C@@]23CCCN2C(=O)CCC[C@@H]13	none
Nn1c(SCC(=O)Nc2c(Cl)cccc2Cl)nncc1=O	none
COC(=O)[C@]12C[C@H](CC(=O)N3CCC(c4ccccc4)CC3)C(=O)N(Cc3ccccc3)C1=C[C@H](COCc1ccccc1)O[C@@H]2C	none
COC(CNC(=O)[C@H](Cc1c[nH]c2ccccc12)NC1(C(=O)NCc2ccccc2)CCCCC1)OC	none
COc1cc(OC)c(-c2c3cc(O)c(=O)cc-3oc3cc(O)c(O)cc23)cc1OC	TbREL1 inh 20.3
COc1cccc(OCCNCc2ccccc2)c1	none
Cc1ccc2nc(N(CCCN(C)C)C(=O)c3ccc4c(c3)CCCC4)sc2c1	none
CCC[C@H]1[C@@H](OC(=O)NCc2ccc(OC)cc2)CC[C@@]23CCCN2C(=O)CCC[C@@H]13	none
CCCC/C=C1/[C@H](c2ccccc2)N(C)C2=N[C@@H](c3ccccc3)CC(=O)N21	none
O=C(O)CC(C(=O)O)N1C(=O)/C(=C/c2ccc(-c3nc4ccccc4s3)o2)SC1=S (centres undefined)	TbREL1 inh 84.0
Cn1cccc1C(=O)N1CCN(S(=O)(=O)c2ccc(Br)s2)CC1	none
O=C(CCC1CCCCC1)NCCN1C2=NC[C@H](Cc3ccc(O)cc3)N2C[C@H]1Cc1ccc(O)cc1	none
COc1cc(O)c(C(CC(=O)N2CCCC(C)C2)c2ccccc2)c(OC)c1 (centres undefined)	none
C#CCOCCOCCOCCNc1nc(N2CCOCC2)nc(N2CCN(C(=O)CCCCCCCCCCNC(=O)[C@@H]([C@H](C)CC)n3cc(CCCCCN)nn3)CC2)n1	TbREL1 inh 13
CCn1c(NC(=O)c2ccc(C)cc2)c2ccccc2nc1=O	none
O=C(NN1C(=O)/C(=C/C=C/c2ccco2)SC1=S)c1ccccc1O	TbREL1 inh 86.0
COc1ccc(-c2c[n+](CC(=O)OC3CC(C)CCC3C(C)C)c3n2CCC3)cc1 (centres undefined)	TbREL1 inh 15
CC(C)(C)c1ccc(C(=O)Nc2cc(Cl)ccc2-c2nn[nH]n2)cc1	none
Cc1ccc(-n2c3c(c(O)c(-c4ccccc4)c2=O)C(=O)CC(C)(C)C3)cc1	none
O=C(O)CCCc1nc2ccccc2s1	none
c1ccc(Cn2ccc3ccc(-c4ccc5ccn(Cc6ccc(-c7ccccc7)cc6)c5c4)cc32)cc1	none
CCN(CC)C(=O)CSc1nnc(-c2cccs2)o1	none
O=C(C[n+]1cc(-c2ccccc2)n2c1CCC2)c1cccs1	none
O=C(O)c1ccccc1-c1ccccc1C(=O)Nc1cccc(Br)c1	TbREL1 inh 11.1
CCCCNCc1cc(Br)c(OCC(=O)NCc2ccccc2)c(OC)c1	none
O=C(Nc1nc2ccccc2s1)c1ccc(Cl)s1	none
CCCC1CCC2(CC1)CCC2OC(=S)NCc1cccc(OC)c1 (centres undefined)	none
Cc1ccc(CNC(=O)O[C@H]2CC[C@@]34CCCN3C(=O)CCC[C@H]4[C@H]2C)o1	none
Cc1ccc(-n2c(SCC(=O)Nc3ccccc3-c3ccccc3)nnc2-c2ccccc2)cc1	none
CCN(C(=O)[C@@H](C)[C@@H](O)c1ccc(Cl)cc1)c1ccccc1	none
S=C(NCc1ccc(Cl)c(Cl)c1)NCc1ccco1	none
O=C(O)c1ccccc1-c1ccccc1C(=O)NNc1ccccc1	none
Cc1ccc(-c2nnc(SCC(=O)c3ccc(O)c(O)c3)n2-c2ccc(Cl)cc2)cc1	none
O=[N+]([O-])c1ccc(Cn2ccc3ccc(-c4ccc5ccn(Cc6ccccc6)c5c4)cc32)cc1	none
COc1cccc(N2CCN(CC(=O)NCc3ccccc3C)CC2)c1	none
O=S(=O)(c1ccc(Cl)cc1)N1CCN(Cc2ccc(O)c3ncccc23)CC1	none
COC(CNC(=O)[C@H](Cc1ccccc1)NC1(C(=O)NC2CCCCC2)CCCC1)OC	none
CCOC(=O)CCCNC(=O)OC1CC2CC1[C@H]1CCCCN1[C@H]2Cc1ccccc1 (some centres undefined)	none
CC(=O)N1CCN(C(=O)CN2C(=O)CC(C)(C)S(=O)(=O)c3ccccc32)CC1	none
CN(C)S(=O)(=O)c1cccc(C(=O)N/N=C\c2ccnc3ccccc23)c1	none
COc1ccccc1-c1nnc(SCC#CCOC(=O)c2ccc(F)cc2)o1	none
O=C(CSc1nnc(-c2cccnc2)n1-c1ccc(Cl)cc1)Nc1ccc(S(=O)(=O)Nc2nccs2)cc1	none
COc1cc(-c2c(C(=O)c3ccccc3)[nH]c(N)c2C(N)=O)ccc1O	none
CC(C)Oc1ccc(CNCCC2(C(C)C)CCOC(C)(C)C2)cc1 (centres undefined)	none
Cc1ccc(C)c(NC(=O)CN(C)C(=O)c2ccc3c(=O)n4c(nc3c2)CCC4)c1	none
O=C(Cn1c(-c2cncs2)nc2ccccc21)NC1CCCCC1	none
O=C(OCC#CCSc1nnc(-c2cccc3ccccc23)o1)c1ccccc1F	none
CN1CCN(c2ccc(NC(=O)COc3ccccc3Cl)cc2)CC1	none
CC(C)C[C@@H]1CN=C(N)N1C[C@@H]1CCCN1C[C@@H](C(C)C)N1C[C@@H](Cc2ccccc2)N(CCCC2CCCC2)C1=N	TbREL1 inh 12.6
O=C(CN1CCN(c2nc(-c3ccccc3)cs2)CC1)Nc1ccc(Cl)c(Cl)c1	none
C=CC[C@@H](Cc1ccc(F)cc1)C(=O)OC[C@@H]1CCCN1C(=O)[C@@H](CC=C)CC(=O)N(CCO)Cc1ccccc1	none
COc1ccc2c(c1)[C@@]1(OCCC=C[C@H]1C)C(=O)N2Cc1ccc(Br)cc1	none
Nc1ccc2oc(=O)c3ccccc3c2c1	none
CCOc1ccc(-n2c(SCC(=O)c3ccc4ccccc4c3)nnc2-c2ccco2)cc1	none
COc1cc(/C=N/NC(=O)c2cc(-c3ccco3)nc3ccccc23)cc(OC)c1O	none
O=C(Oc1coc(CSc2ncccn2)cc1=O)c1ccc([N+](=O)[O-])cc1	none
COc1ccc(Cn2c(C)nc3c(c2=O)c2nc4ccccc4nc2n3Cc2ccco2)cc1	TbREL1 inh 11
COc1cccc(-c2nnc3sc(-c4ccc(Br)o4)nn23)c1	none
COc1cc(O)c([C@@H](CC(=O)N2CC(C)CC(C)C2)c2ccc3c(c2)OCO3)c(OC)c1 (some centres undefined)	none
C#CCOCCOCCOCCNc1nc(N2CCN(C(=O)[C@H]([C@@H](C)O)n3cc(CCCCN)nn3)CC2)nc(N2CCN(C(=O)[C@H]([C@@H](C)CC)n3cc(CCCN=C(N)N)nn3)CC2)n1	TbREL1 inh 12.2

Bioassay records (PubChem BioAssay)
